# Assay results as given in the supplement of paper PMC10849652.
# Targets with a hit are over-represented here; the source holds about 8,800 in all. About 0.5% of all pairs of compound and target were hits. A number with no mark means an inactive call.
# Columns and labels:
# Experiment in all cases: log2 fold change, soluble protein after heating vs DMSO (PISA); higher = thermal stabilisation; K562 lysate, 10 uM; active = over 0.2 and 3.5 SD of the protein, either way, in both replicates (recomputed)
# erlotinib = compound: C#Cc1cccc(Nc2ncnc3cc(OCCOC)c(OCCOC)cc23)c1 [erlotinib]
# Outline: (§1)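 Pellets of K562 cells were dounce-homogenised in PBS pH 7.4 with 1 mM MgCl2, and the crude extract was held at 1 mg/mL protein for a 30 min treatment with 10 μM compound. Aliquots were heated for 3 min over 48°C-58°C and pooled before NP-40 was added to 0.5% at 4°C. The supernatant from 21,000xg for 90 min was quantified by TMTpro 16plex LC-MS/MS with channel sums equalised. Values are reported from duplicates as log-two fold change in thermal stability relative to solvent controls.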
# [1] = compound: C/C(=N\NC(=O)C1=CC(=CC=C1)S(=O)(=O)N2CCOCC2)/C3=C(C=CC(=C3)Cl)O
# Outline: as §1
# [2] = compound: C1=CC(=CC=C1C2=NC3=C(N2)C=C(C=C3)C(=O)N)OC4=CC=C(C=C4)Cl
# Outline: as §1
# [3] = compound: C1=CC2=C(C=CC(=C2)/C=C\3/C(=O)NC(=NCC4=CC=CS4)S3)N=C1
# Outline: as §1
# [4] = compound: C1=CC2=NC=CN=C2C=C1/C=C/3\C(=O)NC(=O)S3
# Outline: as §1
# [5] = compound: C1=CC=C(C=C1)C2=NC(=C(N2)C3=CC=NC=C3)C4=CC(=C(C=C4)Cl)O
# Outline: as §1
# [6] = compound: C1=CC=C2C(=C1)C3=NNC4=CC=CC(=C43)C2=O
# Outline: as §1
# [7] = compound: C1CCN(C1)C(=O)NC2=CC=CC(=C2)NC3=NC=C(C(=N3)NCCC4=CN=CN4)Br
# Outline: as §1
# [8] = compound: C1CN(CCC1(CC2=CC=C(C=C2)Cl)N)C3=NC=NC4=C3C=CN4
# Outline: as §1
# IRAK-1-4 Inhibitor I = compound: C1COCCN1CCN2C3=CC=CC=C3N=C2NC(=O)C4=CC(=CC=C4)[N+](=O)[O-] [IRAK-1-4 Inhibitor I]
# Outline: as §1
# ibrutinib = compound: C=CC(=O)N1CCC[C@@H](n2nc(-c3ccc(Oc4ccccc4)cc3)c3c(N)ncnc32)C1 [ibrutinib]
# Outline: as §1
# [9] = compound: CC(=O)c1cnc2ccc(-c3cc(Cl)c(O)c(Cl)c3)nc2c1N[C@H]1CC[C@H](CN(C)C)CC1
# Outline: as §1
# ralimetinib = compound: CC(C)(C)Cn1c(N)nc2ccc(-c3[nH]c(C(C)(C)C)nc3-c3ccc(F)cc3)nc21 [ralimetinib]
# Outline: as §1
# [10] = compound: CC(C)(O)CC(=O)NCCn1ccc2ncnc(Nc3ccc(Oc4cccc(C(F)(F)F)c4)c(Cl)c3)c21
# Outline: as §1
# [11] = compound: CC(C)C1=C2N=C(C=C(N2N=C1)NCC3=CC=CC=C3)NCCCCCCN
# Outline: as §1
# [12] = compound: CC1=C(C(CC(=O)N1)C2=CC=C(C=C2)C(F)(F)F)C(=O)NC3=C(C=C4C(=C3)C=NN4)F
# Outline: as §1
# [13] = compound: CC1=C(C2=C(C=C1)C(=O)C3=CC=CC=C3N2CCCN)C
# Outline: as §1
# [14] = compound: CC1=C(C=C(C=C1)NC(=O)C2=CC(=CC=C2)C(C)(C)C#N)NC3=CC4=C(C=C3)N=CN(C4=O)C
# Outline: as §1
# [15] = compound: CC1=C(C=C(C=C1)NC(=O)C2=CC(=CC=C2)N(C)C)NC(=O)C3=CC=C(C=C3)O
# Outline: as §1
# [16] = compound: CC1=CC=C(C=C1)SC2=C3C=C(SC3=CN=C2)C(=O)N
# Outline: as §1
# Sequence of UniProt Q9H9Y4 (Q9H9Y4 whole entry, looked up): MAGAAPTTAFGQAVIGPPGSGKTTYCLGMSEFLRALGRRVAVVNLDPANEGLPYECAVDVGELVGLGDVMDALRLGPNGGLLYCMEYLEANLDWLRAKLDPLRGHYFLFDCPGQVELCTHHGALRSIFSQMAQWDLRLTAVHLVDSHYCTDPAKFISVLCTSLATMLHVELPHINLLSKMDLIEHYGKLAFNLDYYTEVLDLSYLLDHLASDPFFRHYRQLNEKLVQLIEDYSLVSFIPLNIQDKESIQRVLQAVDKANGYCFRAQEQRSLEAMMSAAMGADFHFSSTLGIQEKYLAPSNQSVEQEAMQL
# Sequence of UniProt A6NDN3 (A6NDN3 whole entry, looked up): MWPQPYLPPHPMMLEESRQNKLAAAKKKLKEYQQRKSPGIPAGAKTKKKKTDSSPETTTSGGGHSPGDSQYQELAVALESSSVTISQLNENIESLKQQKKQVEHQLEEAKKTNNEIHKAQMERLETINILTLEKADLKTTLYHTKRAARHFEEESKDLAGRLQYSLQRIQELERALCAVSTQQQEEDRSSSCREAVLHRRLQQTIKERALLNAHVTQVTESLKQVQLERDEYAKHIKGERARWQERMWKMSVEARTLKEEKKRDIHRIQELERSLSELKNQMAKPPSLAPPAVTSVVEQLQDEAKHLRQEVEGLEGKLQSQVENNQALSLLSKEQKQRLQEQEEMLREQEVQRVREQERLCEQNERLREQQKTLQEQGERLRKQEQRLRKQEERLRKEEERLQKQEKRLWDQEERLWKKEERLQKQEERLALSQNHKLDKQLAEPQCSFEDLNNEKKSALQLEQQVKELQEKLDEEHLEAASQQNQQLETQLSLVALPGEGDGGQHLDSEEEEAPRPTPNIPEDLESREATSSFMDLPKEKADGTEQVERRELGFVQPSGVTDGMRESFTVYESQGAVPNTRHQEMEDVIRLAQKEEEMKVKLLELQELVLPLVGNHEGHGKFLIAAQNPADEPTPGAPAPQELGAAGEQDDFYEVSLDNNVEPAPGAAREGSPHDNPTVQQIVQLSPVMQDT
# Sequence of UniProt P49448 (P49448 whole entry, looked up): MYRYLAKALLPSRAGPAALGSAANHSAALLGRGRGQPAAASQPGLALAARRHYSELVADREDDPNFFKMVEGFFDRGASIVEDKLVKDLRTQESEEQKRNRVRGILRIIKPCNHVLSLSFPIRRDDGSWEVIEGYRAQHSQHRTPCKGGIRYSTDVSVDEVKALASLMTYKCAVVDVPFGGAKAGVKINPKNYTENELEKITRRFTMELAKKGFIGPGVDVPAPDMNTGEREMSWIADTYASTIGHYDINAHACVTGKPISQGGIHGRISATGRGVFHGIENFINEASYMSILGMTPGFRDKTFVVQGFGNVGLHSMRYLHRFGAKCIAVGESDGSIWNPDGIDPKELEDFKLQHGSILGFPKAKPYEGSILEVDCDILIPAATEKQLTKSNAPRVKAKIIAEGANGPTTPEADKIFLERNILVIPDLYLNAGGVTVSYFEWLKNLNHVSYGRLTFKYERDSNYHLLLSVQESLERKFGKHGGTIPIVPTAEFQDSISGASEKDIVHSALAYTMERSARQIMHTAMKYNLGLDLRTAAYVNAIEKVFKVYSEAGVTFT
# Sequence of UniProt O60547 (O60547 whole entry, looked up): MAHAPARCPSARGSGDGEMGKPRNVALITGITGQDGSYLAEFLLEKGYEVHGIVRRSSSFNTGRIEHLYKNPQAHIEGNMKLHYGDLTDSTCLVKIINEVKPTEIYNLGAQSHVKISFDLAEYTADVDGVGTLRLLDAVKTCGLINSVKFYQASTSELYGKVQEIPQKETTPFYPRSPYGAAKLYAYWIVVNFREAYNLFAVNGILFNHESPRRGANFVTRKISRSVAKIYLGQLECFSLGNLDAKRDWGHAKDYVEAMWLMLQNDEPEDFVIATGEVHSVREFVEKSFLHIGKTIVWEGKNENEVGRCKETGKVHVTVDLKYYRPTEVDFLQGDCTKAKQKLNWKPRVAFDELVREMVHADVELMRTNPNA
# Sequence of UniProt Q96EW2 (Q96EW2 whole entry, looked up): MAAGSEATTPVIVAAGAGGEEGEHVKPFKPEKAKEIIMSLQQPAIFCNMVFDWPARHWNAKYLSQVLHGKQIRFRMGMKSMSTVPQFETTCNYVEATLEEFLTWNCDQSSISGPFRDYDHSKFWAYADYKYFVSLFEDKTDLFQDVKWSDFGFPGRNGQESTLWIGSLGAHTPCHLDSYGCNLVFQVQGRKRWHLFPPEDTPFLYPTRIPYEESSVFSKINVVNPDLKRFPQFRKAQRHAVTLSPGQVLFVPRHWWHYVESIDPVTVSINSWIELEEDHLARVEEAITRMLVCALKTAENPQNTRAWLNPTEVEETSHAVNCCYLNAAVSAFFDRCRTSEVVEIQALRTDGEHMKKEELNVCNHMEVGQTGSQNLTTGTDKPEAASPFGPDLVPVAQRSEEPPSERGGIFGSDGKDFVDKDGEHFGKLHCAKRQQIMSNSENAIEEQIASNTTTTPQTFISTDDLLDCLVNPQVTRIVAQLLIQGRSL
# Sequence of UniProt O43824 (O43824 whole entry, looked up): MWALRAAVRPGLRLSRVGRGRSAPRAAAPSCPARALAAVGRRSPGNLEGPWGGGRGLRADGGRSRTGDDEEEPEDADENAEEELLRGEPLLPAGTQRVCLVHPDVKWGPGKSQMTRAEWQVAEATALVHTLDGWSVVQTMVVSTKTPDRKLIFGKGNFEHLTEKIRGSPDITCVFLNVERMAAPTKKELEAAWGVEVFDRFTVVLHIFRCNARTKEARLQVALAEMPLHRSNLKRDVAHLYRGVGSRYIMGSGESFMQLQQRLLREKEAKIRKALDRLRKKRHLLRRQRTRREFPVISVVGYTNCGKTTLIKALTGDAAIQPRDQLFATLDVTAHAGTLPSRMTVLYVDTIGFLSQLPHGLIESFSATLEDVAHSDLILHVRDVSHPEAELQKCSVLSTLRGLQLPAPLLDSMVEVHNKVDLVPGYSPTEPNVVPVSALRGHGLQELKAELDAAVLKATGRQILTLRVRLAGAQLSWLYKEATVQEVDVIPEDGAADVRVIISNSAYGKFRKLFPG
# Sequence of UniProt P28161 (P28161 whole entry, looked up): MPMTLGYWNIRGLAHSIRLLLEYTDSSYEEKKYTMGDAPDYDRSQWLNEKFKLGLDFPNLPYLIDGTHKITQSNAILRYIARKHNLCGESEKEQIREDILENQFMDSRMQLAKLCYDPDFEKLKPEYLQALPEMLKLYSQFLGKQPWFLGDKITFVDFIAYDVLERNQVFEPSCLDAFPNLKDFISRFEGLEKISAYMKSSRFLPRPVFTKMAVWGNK
# Sequence of UniProt Q0VDF9 (Q0VDF9 whole entry, looked up): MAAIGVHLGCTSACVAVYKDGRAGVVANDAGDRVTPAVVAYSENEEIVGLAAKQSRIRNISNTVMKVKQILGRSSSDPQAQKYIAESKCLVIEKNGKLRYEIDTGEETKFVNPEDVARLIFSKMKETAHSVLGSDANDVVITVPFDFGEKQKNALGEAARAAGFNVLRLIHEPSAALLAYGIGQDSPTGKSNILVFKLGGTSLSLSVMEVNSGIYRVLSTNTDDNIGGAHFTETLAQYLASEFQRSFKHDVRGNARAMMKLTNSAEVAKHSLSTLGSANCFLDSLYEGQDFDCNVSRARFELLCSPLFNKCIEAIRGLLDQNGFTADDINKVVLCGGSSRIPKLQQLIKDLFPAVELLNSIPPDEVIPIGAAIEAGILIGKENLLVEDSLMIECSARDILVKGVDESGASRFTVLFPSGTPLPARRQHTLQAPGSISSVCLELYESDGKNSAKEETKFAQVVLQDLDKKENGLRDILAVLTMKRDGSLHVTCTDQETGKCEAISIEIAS
# Sequence of UniProt Q9NSC5 (Q9NSC5 whole entry, looked up): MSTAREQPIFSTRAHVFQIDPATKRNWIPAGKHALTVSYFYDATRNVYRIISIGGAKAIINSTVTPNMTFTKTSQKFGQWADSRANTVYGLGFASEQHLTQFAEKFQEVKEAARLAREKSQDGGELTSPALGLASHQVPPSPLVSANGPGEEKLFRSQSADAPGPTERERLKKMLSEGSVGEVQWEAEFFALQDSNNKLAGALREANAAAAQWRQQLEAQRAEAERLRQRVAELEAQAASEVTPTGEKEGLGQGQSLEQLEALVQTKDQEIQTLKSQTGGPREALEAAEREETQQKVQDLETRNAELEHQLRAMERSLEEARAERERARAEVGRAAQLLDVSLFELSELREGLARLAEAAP
# Sequence of UniProt Q9BQQ3 (Q9BQQ3 whole entry, looked up): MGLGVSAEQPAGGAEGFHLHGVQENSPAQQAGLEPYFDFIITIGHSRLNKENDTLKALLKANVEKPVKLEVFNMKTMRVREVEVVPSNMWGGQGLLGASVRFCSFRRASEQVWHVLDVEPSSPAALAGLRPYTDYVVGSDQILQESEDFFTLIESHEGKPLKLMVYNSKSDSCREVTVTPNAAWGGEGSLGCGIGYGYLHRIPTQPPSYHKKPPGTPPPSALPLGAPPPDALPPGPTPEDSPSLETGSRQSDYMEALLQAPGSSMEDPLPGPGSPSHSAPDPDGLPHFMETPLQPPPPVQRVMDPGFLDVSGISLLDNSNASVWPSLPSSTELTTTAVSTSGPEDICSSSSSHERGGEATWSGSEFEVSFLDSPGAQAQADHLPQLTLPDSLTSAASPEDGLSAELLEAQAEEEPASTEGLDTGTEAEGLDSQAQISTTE
# Sequence of UniProt P02724 (P02724 whole entry, looked up): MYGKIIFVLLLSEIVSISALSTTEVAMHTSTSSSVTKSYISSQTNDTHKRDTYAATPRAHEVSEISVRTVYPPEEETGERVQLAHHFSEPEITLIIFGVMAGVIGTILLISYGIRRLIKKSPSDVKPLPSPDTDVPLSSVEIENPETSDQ
# Sequence of UniProt Q9H079 (Q9H079 whole entry, looked up): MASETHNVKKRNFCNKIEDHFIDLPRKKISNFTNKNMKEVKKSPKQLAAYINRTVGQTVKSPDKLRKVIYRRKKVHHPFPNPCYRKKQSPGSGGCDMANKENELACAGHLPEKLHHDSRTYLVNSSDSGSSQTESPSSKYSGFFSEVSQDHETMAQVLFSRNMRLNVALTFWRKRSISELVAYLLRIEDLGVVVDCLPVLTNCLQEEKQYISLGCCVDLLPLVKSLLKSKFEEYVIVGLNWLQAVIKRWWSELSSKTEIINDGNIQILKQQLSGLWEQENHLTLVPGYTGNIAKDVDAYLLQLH
Target,log2 fold change (erlotinib),log2 fold change [1],log2 fold change [2],log2 fold change [3],log2 fold change [4],log2 fold change [5],log2 fold change [6],log2 fold change [7],log2 fold change [8],log2 fold change (IRAK-1-4 Inhibitor I),log2 fold change (ibrutinib),log2 fold change [9],log2 fold change (ralimetinib),log2 fold change [10],log2 fold change [11],log2 fold change [12],log2 fold change [13],log2 fold change [14],log2 fold change [15],log2 fold change [16]
HDAC6 (UniProt Q9UBN7),-0.025,-0.002,-0.025,-0.006,-0.014,-0.042,-0.034,-0.001,-0.023,0.008,-0.051,0.003,-0.024,-0.041,-0.014,-0.036,-0.002,0.008,-0.01,0.01
GMDS (UniProt O60547),0.017,0.005,0.029,-0.054,-0.012,-0.023,-0.043,0.019,0.036,0.01,0.042,-0.018,0.025,0.01,-0.023,0.031,0.022,0.027,0.008,0.015
GOLGA6B (UniProt A6NDN3),0.092,-0.061,-0.082,0.033,0.08,-0.013,-0.054,0.011,0.032,-0.022,-0.034,0.003,-0.047,-0.187,-0.057,-0.127,-0.114,0.045,0.066,0
GLUD2 (UniProt P49448),-0.017,-0.016,-0.053,0.028,-0.057,-0.014,-0.09,-0.119,0.029,0.113,-0.063,0.063,0.02,-0.043,-0.012,0.018,-0.028,0.061,0.001,0.033
GSTM2 (UniProt P28161),-0.083,0.041,-0.038,-0.007,0.079,-0.008,-0.012,-0.021,-0.054,0.037,0.081,0.009,-0.006,-0.067,-0.021,-0.119,-0.033,–,0.004,-0.021
HSPA14 (UniProt Q0VDF9),0.014,0.025,-0.009,0.009,0.012,0.049,-0.035,0.018,0.014,0.003,0.004,-0.008,0.009,-0.013,-0.032,-0.02,-0.009,-0.012,0.033,0.004
INTS14 (UniProt Q96SY0),0.007,-0.13,0.025,0.008,-0.012,-0.001,0.018,-0.01,0,0.006,-0.006,-0.008,0.023,-0.012,-0.048,-0.003,-0.029,-0.004,0.006,-0.01
HSPBAP1 (UniProt Q96EW2),0.064,–,-0.098,–,-0.079,-0.072,–,0.002,0.031,-0.002,-0.008,0.039,-0.056,-0.095,0.038,-0.214,-0.324,0.002,0.084,0.084
IGF2BP2 isoform 6 (UniProt Q9Y6M1),–,–,–,–,–,–,–,–,–,–,–,-0.031,–,–,–,–,–,–,–,-0.016
HNRNPD (UniProt D6RF44),–,–,–,–,–,–,–,–,–,–,–,–,–,–,–,0.111,–,-0.334,–,–
"HNRNPL, A0A3B3ITJ4",–,–,–,–,-0.086,–,–,–,–,–,0.033,0.033,–,–,–,–,–,–,–,-0.104
GPN2 (UniProt Q9H9Y4),-0.022,0.089,0.032,0.043,–,-0.041,-0.056,-0.241 (active),-0.062,-0.027,–,-0.022,0.12,0.028,-0.042,0.036,0.025,0.067,0.057,0.019
GYPA (UniProt P02724),-0.109,-0.107,0.13,0.061,0.059,0.023,0.048,-0.004,0.043,0.017,0.318,0.102,-0.052,0.054,-0.095,–,-0.085,0.018,-0.037,-0.034
HNRNPM (UniProt M0R019),–,0.224,–,0.178,–,–,-0.128,–,–,–,–,–,–,–,–,–,–,–,–,–
GORASP1 (UniProt Q9BQQ3),-0.081,-0.026,-0.019,0.05,–,0.01,-0.057,0.049,0.018,-0.023,–,0.137,-0.01,-0.011,0.019,0.038,0.027,-0.061,-0.034,-0.02
HOMER3 (UniProt Q9NSC5),–,–,–,–,-0.078,–,–,–,–,–,-0.095,-0.01,–,–,–,–,–,-0.028,–,0.048
H3-3A (UniProt P84243),0.038,0.001,0.048,-0.033,-0.055,–,0.056,-0.053,-0.315 (active),–,0.042,-0.047,–,–,0.013,–,–,-0.034,–,-0.086
HDAC3 (UniProt E7ESJ6),–,–,–,–,–,–,–,–,–,–,–,-0.107,–,–,–,–,–,–,–,-0.004
HSPA8 (UniProt E9PN89),0.02,–,-0.004,–,-0.095,0.082,–,-0.045,-0.043,-0.055,0.081,-0.051,0.034,-0.215,0.007,-0.036,0.017,0.093,0.231,-0.083
HNRNPUL1 (UniProt M0R247),-0.046,–,0.079,–,-0.049,–,–,–,–,–,-0.045,–,–,–,0.016,–,–,–,–,–
ITGB1BP2 (UniProt Q9UKP3),–,0.017,–,-0.001,–,–,0.039,-0.117,0.09,–,–,–,–,–,–,–,0.139,–,–,–
GTPBP6 (UniProt O43824),–,0.187,–,0.11,–,–,-0.048,-0.082,0.037,–,–,–,–,–,–,–,-0.617,–,–,–
KATNBL1 (UniProt Q9H079),-0.012,0.009,-0.02,0.064,–,–,-0.001,0.045,-0.687 (active),–,–,-0.002,–,–,0.156,-0.029,-0.002,0.082,–,-0.025
GPLD1 (UniProt P80108),–,–,–,–,–,–,–,–,–,–,–,–,–,–,–,–,-0.058,-0.187,–,–
HECW2 (UniProt Q9P2P5),-0.012,0.009,-0.093,0.013,–,-0.075,0.023,0.029,-0.118,0.082,–,–,0.106,-0.148,-0.036,0.019,-0.091,0.116,0.073,–
